Source: ChEMBL document CHEMBL1961873, “Compounds: GSK PKIS; Assays: Nanosyn kinase panel” (2012)

How the values were obtained:
[1] = target: Sphingosine kinase 1 (Homo sapiens) (UniProt Q9NYA1); conditions: at 1 µM;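 also: mean SPHK1 inhibition value reported from the GSK PKIS kinase panel screen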
[2] = target: T1, Sphingosine kinase 2 (Homo sapiens) (UniProt Q9NRA0); conditions: at 0.1 µM
T1 sequence (whole entry): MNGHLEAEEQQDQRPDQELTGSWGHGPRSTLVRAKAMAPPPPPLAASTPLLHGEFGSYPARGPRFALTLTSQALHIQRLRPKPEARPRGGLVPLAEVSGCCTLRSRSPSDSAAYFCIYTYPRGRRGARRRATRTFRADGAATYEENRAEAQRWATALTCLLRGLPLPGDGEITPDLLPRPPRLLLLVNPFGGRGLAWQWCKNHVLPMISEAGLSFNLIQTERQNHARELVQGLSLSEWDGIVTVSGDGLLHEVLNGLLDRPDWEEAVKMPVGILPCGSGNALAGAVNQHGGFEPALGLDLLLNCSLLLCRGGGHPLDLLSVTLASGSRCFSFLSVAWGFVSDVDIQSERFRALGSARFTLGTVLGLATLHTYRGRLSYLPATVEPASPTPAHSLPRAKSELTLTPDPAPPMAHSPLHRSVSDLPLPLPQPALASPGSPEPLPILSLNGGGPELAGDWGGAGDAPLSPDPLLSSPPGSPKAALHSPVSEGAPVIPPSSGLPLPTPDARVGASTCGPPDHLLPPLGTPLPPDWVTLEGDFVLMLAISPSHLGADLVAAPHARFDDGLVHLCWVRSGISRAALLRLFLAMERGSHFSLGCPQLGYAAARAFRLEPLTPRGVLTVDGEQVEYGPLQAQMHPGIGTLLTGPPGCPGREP

[3] = target: T1, Sphingosine kinase 2 (Homo sapiens); conditions: at 1 µM
[4] = target: Casein kinase II subunit alpha (Homo sapiens) (UniProt P68400); conditions: at 0.1 µM
[5] = target: Casein kinase II subunit alpha (Homo sapiens) (UniProt P68400); conditions: at 1 µM
[6] = target: T2, Inhibitor of nuclear factor kappa-B kinase subunit alpha (Homo sapiens) (UniProt O15111); conditions: at 0.1 µM
T2 sequence (whole entry): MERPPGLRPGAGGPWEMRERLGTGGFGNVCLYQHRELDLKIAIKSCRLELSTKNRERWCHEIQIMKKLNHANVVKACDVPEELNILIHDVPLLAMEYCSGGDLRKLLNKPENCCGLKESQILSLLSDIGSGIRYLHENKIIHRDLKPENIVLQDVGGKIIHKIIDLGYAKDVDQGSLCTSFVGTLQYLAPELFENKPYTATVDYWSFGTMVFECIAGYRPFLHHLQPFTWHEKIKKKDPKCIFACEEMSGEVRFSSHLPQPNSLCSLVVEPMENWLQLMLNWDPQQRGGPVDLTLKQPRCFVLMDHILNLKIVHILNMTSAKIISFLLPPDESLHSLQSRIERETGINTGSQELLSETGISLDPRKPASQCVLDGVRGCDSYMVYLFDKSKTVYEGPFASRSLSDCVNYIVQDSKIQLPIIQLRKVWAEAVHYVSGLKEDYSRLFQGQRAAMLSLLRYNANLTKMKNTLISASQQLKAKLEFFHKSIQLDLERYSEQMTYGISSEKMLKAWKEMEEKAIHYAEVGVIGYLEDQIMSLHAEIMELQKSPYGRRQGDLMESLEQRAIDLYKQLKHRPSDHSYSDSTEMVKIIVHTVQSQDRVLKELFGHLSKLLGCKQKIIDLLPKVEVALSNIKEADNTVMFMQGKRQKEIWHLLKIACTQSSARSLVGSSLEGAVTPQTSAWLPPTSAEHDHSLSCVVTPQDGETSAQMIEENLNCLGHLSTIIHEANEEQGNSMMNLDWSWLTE

[7] = target: T2, Inhibitor of nuclear factor kappa-B kinase subunit alpha (Homo sapiens); conditions: at 1 µM
[8] = target: T3, Inhibitor of nuclear factor kappa-B kinase subunit beta (Homo sapiens) (UniProt O14920); conditions: at 0.1 µM
T3 sequence (whole entry): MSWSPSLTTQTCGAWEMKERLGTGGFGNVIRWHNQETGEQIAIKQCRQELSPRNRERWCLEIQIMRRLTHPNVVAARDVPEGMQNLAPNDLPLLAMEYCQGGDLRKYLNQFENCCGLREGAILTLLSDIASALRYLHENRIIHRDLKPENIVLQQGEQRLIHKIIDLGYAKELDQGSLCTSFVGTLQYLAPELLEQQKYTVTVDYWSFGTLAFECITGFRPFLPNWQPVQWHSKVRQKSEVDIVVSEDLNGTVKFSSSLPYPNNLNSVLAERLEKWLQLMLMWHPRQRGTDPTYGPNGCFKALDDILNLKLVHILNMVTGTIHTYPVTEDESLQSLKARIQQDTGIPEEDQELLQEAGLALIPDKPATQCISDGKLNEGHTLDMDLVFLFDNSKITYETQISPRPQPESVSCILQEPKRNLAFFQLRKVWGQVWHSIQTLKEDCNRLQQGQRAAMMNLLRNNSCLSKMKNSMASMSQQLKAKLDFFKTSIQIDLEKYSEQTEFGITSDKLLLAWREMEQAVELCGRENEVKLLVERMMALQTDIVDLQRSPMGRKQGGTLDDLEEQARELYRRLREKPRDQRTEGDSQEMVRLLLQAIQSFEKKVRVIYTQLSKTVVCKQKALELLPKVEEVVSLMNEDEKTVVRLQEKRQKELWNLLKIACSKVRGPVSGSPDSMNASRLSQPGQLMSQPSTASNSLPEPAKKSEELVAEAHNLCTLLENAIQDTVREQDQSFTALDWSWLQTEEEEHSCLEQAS

[9] = target: T3, Inhibitor of nuclear factor kappa-B kinase subunit beta (Homo sapiens); conditions: at 1 µM
[10] = target: T4, Inhibitor of nuclear factor kappa-B kinase subunit epsilon (Homo sapiens) (UniProt Q14164); conditions: at 0.1 µM
T4 sequence (whole entry): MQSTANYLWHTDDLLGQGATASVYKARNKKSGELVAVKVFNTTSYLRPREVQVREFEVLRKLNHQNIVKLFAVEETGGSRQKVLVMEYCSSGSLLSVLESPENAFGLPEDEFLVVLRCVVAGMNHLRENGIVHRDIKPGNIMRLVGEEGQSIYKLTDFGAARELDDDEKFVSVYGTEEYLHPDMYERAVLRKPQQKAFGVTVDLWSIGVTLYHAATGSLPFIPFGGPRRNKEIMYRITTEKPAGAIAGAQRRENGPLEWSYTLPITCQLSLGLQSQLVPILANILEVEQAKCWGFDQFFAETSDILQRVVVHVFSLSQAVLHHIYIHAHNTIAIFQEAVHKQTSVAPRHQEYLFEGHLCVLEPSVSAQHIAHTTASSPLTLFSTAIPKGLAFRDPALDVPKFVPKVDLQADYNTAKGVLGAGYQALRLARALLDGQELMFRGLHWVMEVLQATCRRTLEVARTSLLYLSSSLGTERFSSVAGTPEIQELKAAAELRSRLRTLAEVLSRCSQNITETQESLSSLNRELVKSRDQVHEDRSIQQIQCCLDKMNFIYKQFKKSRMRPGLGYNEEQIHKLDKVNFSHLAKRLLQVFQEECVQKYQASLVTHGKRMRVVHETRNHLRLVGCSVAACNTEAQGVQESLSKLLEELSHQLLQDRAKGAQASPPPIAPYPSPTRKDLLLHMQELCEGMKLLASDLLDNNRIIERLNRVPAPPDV

[11] = target: T4, Inhibitor of nuclear factor kappa-B kinase subunit epsilon (Homo sapiens); conditions: at 1 µM
[12] = target: T5, Serine/threonine-protein kinase Nek1 (Homo sapiens) (UniProt Q96PY6); conditions: at 0.1 µM
T5 sequence (whole entry): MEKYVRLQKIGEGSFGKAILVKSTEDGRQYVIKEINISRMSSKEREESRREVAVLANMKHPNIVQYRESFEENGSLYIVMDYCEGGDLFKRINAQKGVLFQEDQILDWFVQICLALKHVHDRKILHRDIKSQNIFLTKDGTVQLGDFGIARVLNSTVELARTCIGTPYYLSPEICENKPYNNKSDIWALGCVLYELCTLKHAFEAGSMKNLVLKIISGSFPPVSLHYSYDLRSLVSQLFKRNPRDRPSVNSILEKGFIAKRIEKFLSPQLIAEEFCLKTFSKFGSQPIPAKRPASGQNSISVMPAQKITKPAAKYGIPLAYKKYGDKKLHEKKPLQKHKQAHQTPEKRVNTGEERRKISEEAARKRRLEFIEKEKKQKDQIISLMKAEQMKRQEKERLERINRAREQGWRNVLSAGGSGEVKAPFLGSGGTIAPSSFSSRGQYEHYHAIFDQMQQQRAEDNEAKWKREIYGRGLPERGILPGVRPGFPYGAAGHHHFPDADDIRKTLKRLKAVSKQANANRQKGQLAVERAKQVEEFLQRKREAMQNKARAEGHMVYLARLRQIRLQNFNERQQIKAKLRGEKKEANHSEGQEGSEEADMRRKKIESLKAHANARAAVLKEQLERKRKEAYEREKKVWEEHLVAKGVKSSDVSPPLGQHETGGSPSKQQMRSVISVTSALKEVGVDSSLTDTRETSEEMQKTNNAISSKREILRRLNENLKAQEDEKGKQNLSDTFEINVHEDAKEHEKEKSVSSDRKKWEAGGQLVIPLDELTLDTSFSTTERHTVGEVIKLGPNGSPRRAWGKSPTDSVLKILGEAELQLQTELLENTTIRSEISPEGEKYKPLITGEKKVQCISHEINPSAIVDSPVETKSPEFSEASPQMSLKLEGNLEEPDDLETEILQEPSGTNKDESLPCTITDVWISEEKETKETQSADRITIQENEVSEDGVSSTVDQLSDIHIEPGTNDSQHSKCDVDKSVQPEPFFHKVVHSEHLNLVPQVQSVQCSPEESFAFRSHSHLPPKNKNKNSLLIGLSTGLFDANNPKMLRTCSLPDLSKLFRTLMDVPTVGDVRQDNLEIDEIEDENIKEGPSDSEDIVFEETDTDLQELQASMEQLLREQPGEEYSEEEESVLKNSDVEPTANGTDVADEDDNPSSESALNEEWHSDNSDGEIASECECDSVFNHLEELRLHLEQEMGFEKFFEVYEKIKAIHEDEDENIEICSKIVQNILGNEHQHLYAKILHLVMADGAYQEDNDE

[13] = target: T5, Serine/threonine-protein kinase Nek1 (Homo sapiens); conditions: at 1 µM
[14] = target: T6, Serine/threonine-protein kinase Nek2 (Homo sapiens) (UniProt P51955); conditions: at 0.1 µM
T6 sequence (whole entry): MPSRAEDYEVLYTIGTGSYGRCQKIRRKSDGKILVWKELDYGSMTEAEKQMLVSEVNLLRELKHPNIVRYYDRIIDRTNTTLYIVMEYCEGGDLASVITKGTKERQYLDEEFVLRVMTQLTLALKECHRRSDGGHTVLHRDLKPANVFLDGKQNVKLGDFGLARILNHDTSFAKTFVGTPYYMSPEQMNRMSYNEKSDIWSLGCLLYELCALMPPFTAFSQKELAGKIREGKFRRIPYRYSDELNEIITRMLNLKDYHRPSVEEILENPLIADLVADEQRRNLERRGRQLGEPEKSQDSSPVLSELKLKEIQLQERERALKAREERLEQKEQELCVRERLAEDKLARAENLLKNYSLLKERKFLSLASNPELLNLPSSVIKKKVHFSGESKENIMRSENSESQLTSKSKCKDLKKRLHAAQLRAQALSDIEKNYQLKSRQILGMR

[15] = target: T6, Serine/threonine-protein kinase Nek2 (Homo sapiens); conditions: at 1 µM
[16] = target: Serine/threonine-protein kinase Nek6 (Homo sapiens) (UniProt Q9HC98); conditions: at 0.1 µM
[17] = target: Serine/threonine-protein kinase Nek6 (Homo sapiens) (UniProt Q9HC98); conditions: at 1 µM
[18] = target: Serine/threonine-protein kinase Nek7 (Homo sapiens) (UniProt Q8TDX7); conditions: at 0.1 µM
[19] = target: Serine/threonine-protein kinase Nek7 (Homo sapiens) (UniProt Q8TDX7); conditions: at 1 µM
[20] = target: T7, Serine/threonine-protein kinase Nek9 (Homo sapiens) (UniProt Q8TD19); conditions: at 0.1 µM;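 also: reported value is the mean percent inhibition of NEK9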
T7 sequence (whole entry): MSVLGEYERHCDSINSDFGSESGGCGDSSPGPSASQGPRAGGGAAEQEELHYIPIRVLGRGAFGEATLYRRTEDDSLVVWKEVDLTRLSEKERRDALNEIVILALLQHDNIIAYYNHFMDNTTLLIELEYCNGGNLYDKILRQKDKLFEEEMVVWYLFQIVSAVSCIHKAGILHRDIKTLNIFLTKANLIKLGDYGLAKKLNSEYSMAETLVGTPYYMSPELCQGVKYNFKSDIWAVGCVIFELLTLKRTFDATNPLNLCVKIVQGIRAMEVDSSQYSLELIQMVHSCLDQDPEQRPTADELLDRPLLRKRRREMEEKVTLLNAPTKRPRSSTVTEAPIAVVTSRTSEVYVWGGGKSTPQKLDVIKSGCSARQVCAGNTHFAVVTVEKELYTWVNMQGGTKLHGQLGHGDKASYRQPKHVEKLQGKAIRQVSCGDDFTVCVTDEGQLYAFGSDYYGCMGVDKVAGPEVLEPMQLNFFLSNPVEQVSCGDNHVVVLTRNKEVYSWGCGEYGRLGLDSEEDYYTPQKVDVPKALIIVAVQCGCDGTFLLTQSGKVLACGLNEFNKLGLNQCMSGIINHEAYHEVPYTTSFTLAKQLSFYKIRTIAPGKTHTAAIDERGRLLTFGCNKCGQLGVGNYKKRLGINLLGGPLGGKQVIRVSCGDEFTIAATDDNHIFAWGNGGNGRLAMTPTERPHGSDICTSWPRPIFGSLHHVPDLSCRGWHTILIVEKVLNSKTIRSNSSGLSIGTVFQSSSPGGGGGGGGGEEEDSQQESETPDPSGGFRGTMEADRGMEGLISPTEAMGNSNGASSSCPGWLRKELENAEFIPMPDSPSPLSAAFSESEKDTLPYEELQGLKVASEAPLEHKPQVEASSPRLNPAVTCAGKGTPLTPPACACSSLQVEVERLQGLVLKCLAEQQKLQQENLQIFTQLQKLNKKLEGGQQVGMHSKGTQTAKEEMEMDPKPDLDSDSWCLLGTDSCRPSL

Chain of Serine/threonine-protein kinase Nek7 (Homo sapiens) (Q8TDX7 whole entry, looked up): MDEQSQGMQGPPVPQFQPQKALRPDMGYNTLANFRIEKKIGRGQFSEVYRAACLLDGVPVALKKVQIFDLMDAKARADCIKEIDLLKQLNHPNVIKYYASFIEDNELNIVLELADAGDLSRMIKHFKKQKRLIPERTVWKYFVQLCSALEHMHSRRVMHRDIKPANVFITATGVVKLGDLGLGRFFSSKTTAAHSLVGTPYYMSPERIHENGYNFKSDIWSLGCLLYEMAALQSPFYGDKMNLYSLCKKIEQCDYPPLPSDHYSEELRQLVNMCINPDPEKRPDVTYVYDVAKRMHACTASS
Chain of Casein kinase II subunit alpha (Homo sapiens) (P68400 whole entry, looked up): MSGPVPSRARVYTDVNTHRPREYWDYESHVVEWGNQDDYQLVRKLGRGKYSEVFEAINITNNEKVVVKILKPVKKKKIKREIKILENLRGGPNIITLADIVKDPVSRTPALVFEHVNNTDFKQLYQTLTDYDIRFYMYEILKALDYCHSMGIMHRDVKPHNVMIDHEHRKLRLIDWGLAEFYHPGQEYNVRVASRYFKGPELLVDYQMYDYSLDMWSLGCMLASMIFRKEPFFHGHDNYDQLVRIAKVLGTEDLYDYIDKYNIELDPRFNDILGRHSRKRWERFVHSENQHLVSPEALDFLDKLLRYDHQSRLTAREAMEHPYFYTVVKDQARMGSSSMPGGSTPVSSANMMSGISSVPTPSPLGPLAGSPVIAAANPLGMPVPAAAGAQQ
Chain of Serine/threonine-protein kinase Nek6 (Homo sapiens) (Q9HC98 whole entry): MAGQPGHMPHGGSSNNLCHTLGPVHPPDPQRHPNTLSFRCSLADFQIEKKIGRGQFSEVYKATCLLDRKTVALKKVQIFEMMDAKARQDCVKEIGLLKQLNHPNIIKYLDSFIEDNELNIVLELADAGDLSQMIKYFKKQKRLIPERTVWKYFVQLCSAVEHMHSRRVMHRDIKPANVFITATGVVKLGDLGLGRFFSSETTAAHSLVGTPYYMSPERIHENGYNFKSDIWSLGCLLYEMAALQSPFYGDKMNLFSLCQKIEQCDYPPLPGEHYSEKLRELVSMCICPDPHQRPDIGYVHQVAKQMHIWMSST
Chain of Sphingosine kinase 1 (Homo sapiens) (Q9NYA1 whole entry): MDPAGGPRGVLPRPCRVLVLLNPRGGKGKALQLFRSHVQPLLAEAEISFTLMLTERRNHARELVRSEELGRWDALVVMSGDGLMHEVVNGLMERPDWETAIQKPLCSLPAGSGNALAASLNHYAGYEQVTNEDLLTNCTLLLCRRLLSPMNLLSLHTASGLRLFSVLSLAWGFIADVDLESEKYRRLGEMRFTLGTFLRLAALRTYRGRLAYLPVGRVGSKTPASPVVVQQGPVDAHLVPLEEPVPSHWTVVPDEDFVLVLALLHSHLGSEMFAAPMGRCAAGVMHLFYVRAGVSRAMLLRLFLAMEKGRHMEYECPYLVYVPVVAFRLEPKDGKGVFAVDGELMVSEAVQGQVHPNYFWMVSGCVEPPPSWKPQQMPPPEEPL

COc1cc2c(cc1Nc1nc(N3CCc4ccccc43)c3cc[nH]c3n1)N(C(=O)CN(C)C)CC2
inhibition [1]: -1.12%
inhibition [2]: -0.36%
inhibition [3]: 0.81%
inhibition [4]: 0.13%
inhibition [5]: -9.3%
inhibition [6]: 2.9%
inhibition [7]: 0.37%
inhibition [8]: 4.25%
inhibition [9]: -1.42%
inhibition [10]: 0.88%
inhibition [11]: -0.46%
inhibition [12]: 1.31%
inhibition [13]: 1%
inhibition [14]: 2.74%
inhibition [15]: 3.53%
inhibition [16]: 0.8%
inhibition [17]: -0.68%
inhibition [18]: 3.4%
inhibition [19]: 3.29%
inhibition [20]: 4.32%
